Test results as given in publication PMC5540273 (PLoS ONE, 2017).

The compounds below were run on CHEK1. Details: concentration: 1 μM, replicates: in singlicate; n = 1.
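Also: KINOMEscan kinase panel screen.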

SMILES | %Inh
Cc1ccc(-c2cc(-c3c[nH]nc3-c3ccccn3)ccn2)cc1 [GW684088] | 12%
Cl.Oc1ccc(-c2nc(-c3ccccc3)[nH]c2-c2ccncc2)cc1 [SB-428218] | 0%
COc1ccc(C2=C(Nc3cccc(C(=O)O)c3)C(=O)NC2=O)cc1 [SB-390765] | 0%
COc1ccc2nc(-c3cccc(C)n3)nc(Nc3ccncc3)c2c1 [GSK204919] | 10%
CC1=C(C(=O)Nc2cc3cn[nH]c3cc2F)C(c2ccc(C(F)(F)F)cc2)CC(=O)N1 (centres unmarked) [GSK429286] | 7%
Cn1ccc2ncnc(Oc3cccc(C(=O)Nc4ccccc4)c3)c21 | 0%
Cl.NC(=O)c1cccc(Nc2nccc(Nc3ccc(Oc4cccc(Cl)c4)c(Cl)c3)n2)c1 [GW659008] | 0%
COc1ccc(Nc2nccc(-c3cccc(NC(=O)c4cc5cc(F)ccc5[nH]4)c3)n2)cc1 [GSK1229782] | 0%
O=C(Nc1n[nH]c2nc(-c3nccs3)c(Br)cc12)C1CCCC1 [SB-742609] | 0%
CCn1c(-c2ccccn2)nc2cnccc21 [SB-736398] | 0%
Cn1ccc2ncnc(Oc3ccc(Nc4nc5ccccc5[nH]4)cc3)c21 | 0%
CS(=O)(=O)c1ccc(-c2nc3n(c2-c2ccncc2)CCC3)cc1 [SKF-105942] | 0%
Nc1nc(-c2nccs2)c(-c2ccnc3ccccc23)s1 [GW693542] | 5%
COc1cccc(NC(=O)NC2CCN(c3ccnc(Nc4ccc(F)cc4)n3)C2)c1 (centres unmarked) [GSK1379721] | 2%
Cn1ccc2ncnc(Oc3ccc(NC(=O)Nc4ccccc4)cc3)c21 | 1%
Cc1csc(-c2nc(Nc3ccncc3)c3ccccc3n2)n1 [GW869640] | 7%
O=c1cc(N2CCOCC2)nc2n(Cc3cccc(Cl)c3Cl)ccn12 [GSK2286295] | 0%
COc1cc2ncnc(Nc3ccc4nc(-c5ccccc5)[nH]c4c3)c2cc1OC.Cl [GW282450] | 0%

SMILES | %Inh
CCCc1ccc(S(=O)(=O)NC2CCN(c3ccnc(Nc4ccc(F)cc4)n3)C2)cc1 (centres unmarked) [GSK1379715] | 6%
COc1cc2nccc(Nc3ccc(NC(=O)c4ccc(C)cc4)c(O)c3)c2cc1OC.Cl [GW440132] | 0%
CCn1c(-c2cccnc2O)nc2cnccc21 [SB-736715] | 0%
O=C(Nc1n[nH]c2cc(-c3cccc(F)c3F)ccc12)C1CC1 [SB-733894] | 3%
Cc1c(O)cccc1Nc1ccnc2ccc(C(F)(F)F)cc12.Cl [GW466413] | 0%
COc1ccccc1-c1ccc2c(NC(=O)C3CC3)n[nH]c2n1 [SB-711239] | 11%
COC(=O)c1c(-c2ccccc2)c2cc(C(=O)O)ccc2c(=O)n1Cc1ccccc1 | 0%
Cc1ccc(NC(=O)Nc2cc(C(C)(C)C)nn2-c2ccccc2)cc1 [GSK1014915] | 24%
Cc1cc(NCC(c2ccccc2)c2ccccc2)nc(NCc2ccc(C(F)(F)F)cc2)n1 [GW497681] | 0%
Cc1cccc(-c2nc(-c3ccc(S(C)(=O)=O)cc3)sc2-c2ccnc(NCCc3ccccc3)c2)c1 | 0%
O=C(Nc1ccccc1)Nc1cccc(Oc2ccc3nccn3n2)c1 | 0%
COc1cccc(-c2cc(-c3c[nH]nc3-c3ccccn3)ccn2)c1 [GW680338] | 0%
CN(C)CCN(C)C(=O)c1cc(-c2ccncc2)c(-c2ccc(Cl)c(O)c2)o1.Cl.Cl [SB-710397] | 9%
COc1cc(Nc2nccc(N3CCC(NC(=O)Nc4cc(C)ccc4C)C3)n2)cc(OC)c1OC (centres unmarked) [GSK1379762] | 25%
Fc1cc(Cl)ccc1Nc1ccnc2cc(-c3ccc(CN4CCCCC4)o3)ccc12 [GW560116] | 0%
Cc1cccc(-c2nc(Nc3cccc(C(N)=O)c3)c3ccccc3n2)n1 [GW876019] | 0%
Clc1cc(Cl)cc(Nc2ccnc(Nc3cc(Cl)cc(Cl)c3)n2)c1 [GSK175726] | 0%
